The list is not random: actives were taken first. Their share in the collection is about 4.6%.
TIM10 inh: growth inhibitors of isogenic TIM10 control yeast, primary screen, counter-screen for tim10-1 yeast inhibitor project, luminescence, uHTS. S. cerevisiae TIM10 strain growth, BacTiter-Glo luminescence, 24 h. 330,000 tested, 1.4% active. inhibition, % at 10 µM. AID 463195, 2010;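 active = inhibition of 40% or more at the single tested concentration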;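 also: wild-type TIM10 isogenic control strain grown at permissive 25 °C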
tim23-1 inh: growth inhibitors of tim23-1 mutant yeast, primary screen, luminescence, uHTS; S. cerevisiae tim23-1 growth, BacTiter-Glo luminescence, 24 h; inhibition, % at 20 µM; 330,000 tested, 1.3% active;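 active = growth inhibition of the mutant yeast at or above 50%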;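 also: temperature-sensitive mutant grown at 25 °C; plate controls were DMSO-treated mutant yeast for no effect and medium wells lacking yeast for full effect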
NLRP3 yeast inh: NALP3 inflammasome inhibitors in reconstituted yeast, primary screen, luminescence, uHTS; Yeast reconstituted NLRP3/ASC/caspase-1, beta-gal luminescence, 24 h; inhibition, % at 10 µM; 330,000 tested, 0.39% active; AID 2825, 2010;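 active = inhibition of 50% or more; inactive = inhibition below 50%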;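 also: plate controls were induced DMSO wells for no effect and uninduced yeast grown without galactose for full effect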
SKKanGAS inh: S. pyogenes SKKanGAS growth inhibitors in kanamycin, primary screen, streptokinase expression inhibitor project, SKKanGAS strain, BacTiter-Glo luminescence; 6 h; inhibition, % at 7.5 µM; 300,000 tested, 1.3% active; AID 1662, 2009;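 active = mean replicate score, as percent of positive control median, at least 50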;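 also: strain carries kanamycin resistance gene driven by streptokinase promoter and grows in 40 µg/ml kanamycin; loss of luminescence reflects streptokinase promoter inhibition or plain growth inhibition; 0% = median of DMSO wells and 100% = positive control at its reference dose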
tim10-1 inh: growth inhibitors of tim10-1 mutant yeast, primary screen, luminescence, uHTS; S. cerevisiae tim10-1 ts strain growth, BacTiter-Glo, 24 h; inhibition, % at 20 µM; 330,000 tested, 2.2% active;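 active = inhibition of at least 40%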;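 also: mutant grown at 25 °C; 0% = DMSO wells with yeast and 100% = wells holding no yeast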
PfHsp90 set2: growth inhibition of PfHsp90-expressing yeast, primary screen, antimalarial PfHsp90 inhibitor project, S. cerevisiae, BacTiter-Glo luminescence, single point, set 2; inhibition, % at 9.4 µM; BacTiter-Glo ATP, 48 h; yeast lacking PDR1 and PDR3 efflux regulators; 310,000 tested, 0.32% active;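 active = every replicate shows inhibition above about 80%, whatever the replicate mean, limit read from the data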;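 also: 0% = DMSO neutral controls and 100% = 20 µM radicicol positive controls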
tim10-1 conf: growth inhibitors of tim10-1 mutant yeast, confirmation, single concentration, luminescence, S. cerevisiae. AID 463213, 2010. inhibition, % at 20 µM. 7,400 tested, 56% active. S. cerevisiae tim10-1 ts strain growth, BacTiter-Glo, 24 h. shares compounds with tim10-1 inh;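 active = inhibition of yeast growth at or above a set limit in either of two repeat tests at 20 µM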;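 also: tim10-1 mutant grown at permissive 25 °C to find synthetic lethal compounds; 0% = DMSO yeast wells and 100% = medium wells without yeast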
tim10 confirm: growth inhibitors of wild-type TIM10 yeast, confirmation, counter-screen for tim10-1 synthetic lethality project, single concentration, luminescence, S. cerevisiae. S. cerevisiae tim10 strain growth, BacTiter-Glo luminescence, 24 h. shares compounds with TIM10 inh. AID 463215, 2010. 4,600 tested, 63% active. inhibition, % at 10 µM;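 active = inhibition of yeast growth at or above a set limit in either of two replicates at 10 µM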;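 also: this counterscreen used the strain with wild-type TIM10; 0% = yeast with DMSO and 100% = medium wells lacking yeast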
tim23-1 conf: tim23-1 mutant yeast growth inhibitors, confirmation, luminescence, single concentration. shares compounds with tim23-1 inh. S. cerevisiae tim23-1 growth, BacTiter-Glo luminescence, 24 h. inhibition, % at 20 µM. 4,400 tested, 83% active. AID 463218, 2010;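 active = inhibition above about 39% in either of two replicate wells at 20 µM, limit read from the data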;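 also: temperature-sensitive tim23-1 mutant grown at 25 °C; 0% = DMSO wells with yeast and 100% = medium wells without yeast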
An asterisk follows results filed as active; nt = not tested or not shown; + = active, no number.

SMILES	TIM10 inh	tim23-1 inh	NLRP3 yeast inh	SKKanGAS inh	tim10-1 inh	PfHsp90 set2	tim10-1 conf	tim10 confirm	tim23-1 conf
Cc1sc(NC(=O)c2ccccc2)c(C(c2ccc(Cl)cc2)N2CCN(CCO)CC2)c1C (stereo unspecified)	30	52*	7	3	42*	11	35*	nt	42*
CCNC(=S)NNC(=O)c1cc(-c2ccc(OC)cc2)nc2ccccc12	54*	86*	6	42	82*	27	74*	-30	78*
CC1=NN(c2nc3ccccc3[nH]2)C(=O)/C1=C/N(C)C	21	59*	-1	nt	59*	81*	+	nt	59*
O=C1Nc2ccccc2/C1=C/C(=O)c1cccs1	68*	55*	30	4	51*	-29	60*	93*	-42
Cc1cc(C)n(CC(O)Cn2c3ccc(Cl)cc3c3cc(Cl)ccc32)c(=O)n1 (stereo unspecified)	61*	54*	8	17	57*	-5	54*	56*	47*
Cc1ccc(C(OCC(O)CNC(C)c2ccccc2)c2ccccc2)cc1 (stereo unspecified)	59*	54*	21	7	62*	8	61*	52*	39*
O=C(CN1CCSC1=O)N1CCN(S(=O)(=O)c2ccccc2)CC1	7	-6	15	nt	-10	-3	nt	nt	nt
CC(NC(=O)COC(=O)c1c[nH]c2ccccc12)c1ccccc1 (stereo unspecified)	-4	2	12	nt	-7	nt	nt	nt	nt
Cc1ccc2nc(N3CCN(C=O)CC3)nc(-c3ccccc3)c2c1	29	60*	34	0	43*	-43	10	nt	42*
C=CC[n+]1c(C)csc1Nc1ccc(C)cc1	6	8	13	-2	16	2	nt	nt	nt
Cc1ccc(C2=NOC(=O)/C2=C\c2ccc(C)o2)cc1	45*	79*	30	-6	59*	-89	39*	39*	80*
S=C(N/N=C/c1ccc2c(c1)OCO2)NC1CC2CCC1C2 (stereo unspecified)	27	22	2	-12	9	7	nt	nt	nt
COc1cc(/C=N/NC(=O)c2ccc([N+](=O)[O-])cc2Cl)cc(Br)c1O	-3	2	12	9	-3	13	nt	nt	nt
Cc1[nH][nH]c(=O)c1C(c1ccc(-c2ccc(F)cc2)o1)c1c(C)[nH][nH]c1=O	-43	85*	-7	1	51*	8	13	nt	60*
Cc1cccc(OCC(=O)O/N=C(\N)Cc2ccc(Cl)cc2)c1	72*	75*	27	11	57*	32	40*	84*	70*
Cc1nc2nc(SCc3ccccc3)[nH]n2c(=O)c1CCC(C)C	17	9	17	18	33	-26	nt	nt	nt
CCC1(O)C(=O)OCc2c1cc1n(c2=O)Cc2cc3c(N)cccc3nc2-1 (stereo unspecified)	nt	nt	nt	nt	nt	-23	nt	nt	nt
C=CCC1(CC=C)CCCN1C(=O)c1cc(COc2cccc(OC)c2)on1	-3	16	12	0	13	-5	nt	nt	nt
Cn1ncc([N+](=O)[O-])c1C(=O)Nc1ccc(-c2ccccc2)cc1	11	4	35	6	3	-25	nt	nt	nt
CN(C(=O)COC(=O)c1ccccc1SCC(=O)NC1CCCCCCC1)C1CCS(=O)(=O)C1 (stereo unspecified)	9	11	11	3	7	6	nt	nt	nt
O=C1CN(c2ccccc2)C(=S)N1c1ccccc1	4	42	13	-5	18	-19	nt	nt	nt
Cc1[nH]nc2c1C(c1ccc(-c3ccccc3C#N)o1)C(C#N)=C(N)O2 (stereo unspecified)	16	86*	14	1	56*	-1	55*	nt	68*
Cc1ccc(-c2nc(N/N=C/c3ccncc3)c3ccccc3n2)cc1	60*	76*	8	9	74*	17	69*	60*	81*
c1ccc(-c2nnc(C(c3ccccc3)c3ccccc3)o2)cc1	0	20	9	4	10	-19	nt	nt	nt
OCCCNc1nc(-c2ccc(Cl)cc2)nc2ccccc12	34	60*	17	-3	43*	28	27	nt	31
SMILES	TIM10 inh	tim23-1 inh	NLRP3 yeast inh	SKKanGAS inh	tim10-1 inh	PfHsp90 set2	tim10-1 conf	tim10 confirm	tim23-1 conf
C=CCSc1n[nH]c(-c2ccc(OCCCC)cc2)n1	56*	72*	35	-2	41*	nt	17	48*	67*
FC(F)(F)c1cc(-c2ccco2)nc(NCCc2ccccc2)n1	-5	-2	12	43	11	9	nt	nt	nt
O=C1CC(c2cccc(Cl)c2)c2cc3c(cc2N1)CCC3 (stereo unspecified)	13	60*	7	-6	41*	-149	23	nt	57*
O=C1c2ccccc2-c2onc3ccc(Oc4ccccc4)c1c23	57*	77*	41	17	76*	-170	59*	68*	85*
Cc1ccccc1NC(=S)c1ccc2ccccc2n1	40*	44	30	29	43*	-9	20	37*	nt
CC(=O)Nc1ccc(-c2nnn(CC(=O)c3ccc(F)cc3)n2)cc1Cl	33	-11	3	-5	-34	12	nt	nt	nt
CN(C1CCCCC1)S(=O)(=O)c1cc2c(cc1Cl)NC(=O)CO2	6	51*	21	10	47*	-8	7	nt	34
CC1=C/C(=C\c2ccc3c(c2)OCO3)C(=O)S1	46*	53*	-9	4	48*	-2	39*	40*	20
Oc1[nH]c2ccccc2c1N=Nc1cccc(Cl)c1	37	32	13	6	29	10	nt	nt	nt
Cc1ccccc1-c1noc(-c2ccc(Cl)cc2)n1	16	4	3	-8	20	-1	nt	nt	nt
O=C(O)/C(=C\c1ccccc1OC(F)F)Sc1nnc(-c2ccc(F)cc2)o1	59*	70*	-22	7	71*	-14	75*	68*	71*
